LASV entry inh – blocks Lassa virus binding to or entry into cells; Lassa virus pseudotype entry inhibition, cell reporter; Potency, µM (top dose mostly 37.9 µM), for the others: top-dose activity change, negative = inhibition, actives largely listed as inhibitors; 300,000 tested, 1.2% active; AID 540256; calls by dose curve; tested in HEK293 cells; also: potency is read from the fitted curve at half-maximal effect; nearly all actives have a fitted effect of over 50% in size
HCV inhibitor – blocks hepatitis C virus | Huh7.5.1 HCVcc-Cre infection, luciferase reporter, 44 h | Potency, µM (top dose mostly 41.8 µM), inactives show at the top dose activity change, negative = inhibition, usual class: inhibitors | 340,000 tested, 3.4% active | AID 651820; active = well fitted inhibition curve with a large enough effect; inconclusive = small, poorly fitted or top-dose-only effect, or another doubt; inactive = no such curve, though single readings can be large or run the other way; also: potency is read from the fitted curve at half-maximal effect
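Seed cells (1,000/well) for 4 h; treat with compound and infect with HCVcc-Cre, moi about 0.5. Incubate 44 h, then detect luciferase activity.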
HCMV inh – inhibitors of human cytomegalovirus; HFF cells, HCMV-luciferase reporter, 72 h; active compounds read low; activity change, negative = inhibition, % at 57.5 µM; 410,000 tested, 4.5% active; in the data active = activity change below about -60%; inconclusive = no clear call, values can overlap the other calls; inactive = above about -39%
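Steps: HFFs plated, 16 h 37C; compounds added; HCMV-luciferase added to MOI 1 PFU/cell; 72 h 37C; OneGlo reagent, 5 min room temperature; luminescence read, normalized to controls.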
Marburg entry inh – inhibitors of Marburg virus binding or cell entry; Marburg virus pseudotyped entry inhibition, cell reporter; Potency, µM (titrated, usually from 37.8 µM), without a hit: top-dose activity change, negative = inhibition, actives largely listed as inhibitors; 300,000 tested, 1.8% active; AID 540276; calls by dose curve; tested in HEK293 cells; also: potency is read from the fitted curve at half-maximal effect
FMDV antiviral – blocks foot and mouth disease virus; FMDV antiviral cell-based qHTS; Potency, µM (titrated, usually from 57.9 µM), inactives show at the highest dose activity change, negative = inhibition, actives largely listed as inhibitors; 410,000 tested, 1.2% active; AID 1159524; calls by dose curve; tested in HEK293T cells; also: read-out not given here; potency is read from the fitted curve at half-maximal effect; nearly all actives have a fitted effect of over 45% in size
An asterisk follows results filed as active; ? = inconclusive; . = not tested or not shown; + = active, no number; [ ] = remark or other dose. Shown are actives, neighbours in structure and some others; about 7.9% of the full set was active somewhere. % is scaled to controls: 0 for no effect and ±100 for the full control effect.

SMILES	LASV entry inh	HCV inhibitor	HCMV inh	Marburg entry inh	FMDV antiviral
CN(C)CCn1c(=N)n(CC(O)c2ccc(Cl)c(Cl)c2)c2ccccc21 (stereo unspecified)	.	7.08µM*	-36.4	.	?
Nc1nc(SCC(=O)Nc2ccc3c(c2)CCC3)n[nH]1	7.7%	-0.9%	-35.5	2.3%	-16.9%
NC(=O)c1cc([N+](=O)[O-])ccc1NCc1ccc(N)cc1	.	-5.4%	-6.3	.	8.91µM*
Cc1cc(C)c2ccc(N)nc2c1O	?	11.2µM*	-104.9*	?	-14.0%
COc1ccc(-c2cc(CCCC(=O)N3CCN(c4ccc(OC)cc4)CC3)no2)cc1	.	11.2µM*	-21.8	2.5%	?
CCOc1ccc(OCc2cccc(C(=O)N3CCCC3)c2)cc1	?	-5.3%	194.6	?	.
O=C(c1ccccc1)c1ccc(N2CCN(C(=O)c3cccc(F)c3F)CC2)c(F)c1	.	12.6µM*	-22.3	.	-67.2%
O=C(Nc1ccc(-c2nc3cc(NC(=O)c4cccs4)ccc3o2)cc1)c1cccs1	14.6µM*	11.2µM*	-70.2*	8.2µM*	4.5%
COc1cc(-c2nnc(SCCOc3ccc(Cl)cc3)o2)cc(OC)c1OC	-2.4%[46.1 µM]	.	-3.4	2.4%[46.1 µM]	?
COc1ccc(C(CCNC(C)c2ccccc2)c2ccc(F)cc2)cc1 (stereo unspecified)	?	?	?	?	31.4%
O=S(=O)(NC1CCc2ccccc21)c1ccc(S(=O)(=O)N2CCCC2)cc1 (stereo unspecified)	?	11.2µM*	5.4	?	.
CCOc1ccccc1Nc1ncnc2ccccc12	-7.9%	10µM*	-16.9	-10.2%	-31.8%
COc1ccc(N2CCN(C(=O)c3ccc(C)c(NC(=O)C4=C(C)OCCS4)c3)CC2)cc1	.	5.0%	-16.8	.	-10.0%
Cn1cnc([N+](=O)[O-])c1Oc1ccc2ccccc2c1	?	?	23.1	?	17.8µM*
CCOc1cc(C(=S)N2CCOCC2)ccc1OC(=O)c1ccccc1	.	11.8%	-0.1	.	-13.9%
CCN(C=NC1=NN(c2cccc(C(F)(F)F)c2)CC1)CC	-1.8%	11.2µM*	-22.4	?	43.1%
Cc1onc(-c2ccccc2)c1C(=O)Nc1nc(-c2ccc(F)c(F)c2)cs1	11.8%	?	-16.0	1.9%	0.3%
COc1ccc(NC(=S)N(CCCN2CCCCC2)Cc2cccs2)cc1	-4.6%	-16.8%	?	?	20.3%
COc1ccc([C@@]23Oc4cc(OC)cc(OC)c4[C@]2(O)[C@H](O)[C@H](C(=O)N(C)C)[C@H]3c2ccccc2)cc1	?	.	-98.1*	0.112µM*	?
Cc1cc(C)cc(N2C(=O)CS(=O)(=O)C23C(=O)N(Cc2ccccc2)c2ccccc23)c1 (stereo unspecified)	3.0%[46.1 µM]	.	-15.7	.	-13.4%
COc1ccc(NC(=O)c2oc3ccccc3c2NC(=O)COc2ccc(F)cc2)c(OC)c1	-6.4%[46.1 µM]	.	0.3	0.3%[46.1 µM]	-5.3%
COc1ccc2cc(S(=O)(=O)c3ccccc3)c(=O)oc2c1	.	4.4%	-22.0	1.5%	-29.9%
Cn1c(Cc2ccccc2)[n+](C)c2ccccc21	.	?	-17.7	-21.0%[46.1 µM]	-16.0%
CC[C@H](C)[C@H](NC(=O)c1ccc(Cl)cc1)C(=O)OCC(=O)c1ccc2c(c1)NC(=O)CO2	?	?	-86.7*	?	?
COC(=O)c1c(C)nc2c(c(SC)nn2-c2ccccc2)c1N	-9.1%	11.2µM*	-19.1	?	-19.1%
SMILES	LASV entry inh	HCV inhibitor	HCMV inh	Marburg entry inh	FMDV antiviral
CC(C)(C)c1ccccc1NC(=S)NCc1ccccc1	-12.9%	-14.9%	-71.7*	?	-0.7%
CCn1c(SC(C)C(=O)NC2CCCC2)nc2cc(S(N)(=O)=O)ccc21 (stereo unspecified)	.	-0.8%	28.8	.	-13.9%
Cn1nc(-c2ccccc2)nc1-c1ccccc1	.	0.0%	14.9	.	67.7%
CC(C)(C)c1ccc(Oc2ccc(NC(=O)c3cccs3)cn2)cc1	?	?	?	12.6µM*	12.6µM*
Cc1cc(C)n2nc(SCC(=O)c3cc(C)n(CC4CCCO4)c3C)nc2n1 (stereo unspecified)	-26.6%	?	-70.4*	15.0%[46.1 µM]	?
CCCCCCCC(=O)N/N=C(\C)c1ccc(O)cc1O	?	-23.6%	-69.9*	2.6%	-24.5%
CC(=O)Nc1cccc(Nc2nc(-c3ccccc3)nc3ccccc23)c1	1.4%[46.1 µM]	6.31µM*	42.4	?	?
CCCn1c(=O)c(C(=O)NCCc2ccc(OC)cc2)c(O)c2ccccc21	.	12.6µM*	6.7	.	-9.0%

High-throughput results as filed in PubChem BioAssay.
